Measurements reported in PubChem BioAssay (NCI).
This is part of a sample that, as a whole, favours compounds with a hit. Of some 83,000 tested, about 20% had one in any assay.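 Growth was measured after 48 h exposure to one concentration of compound in 96-well plates. Values under 10 count as active.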 The source made the active and inactive calls.

tested on: HL-60(TB) leukemia; experiment: NCI-60 one-dose screen, 48 h (100 = growth as untreated, 0 = no growth, -100 = all killed); conditions: 10 µM unless noted

Compound | growth
C=CCc1cc(C)ccc1NC(C(=O)NCC(=O)OC)c1ccccc1 (stereo not drawn) | 103% (inactive)
Nc1cccc2c(=S)c3ccccc3[nH]c12 | 107% (inactive)
Cn1[nH]cc(/C=N/C(N)=O)c1=O | 110% (inactive)
COc1cc(C(=O)c2cc(C)c3[nH]c4ccc(O)cc4c3c2C)cc(OC)c1OC | -13.7% (active)
CCOC(=O)c1nn(C2CCCCO2)c2ccc(NC(=O)CN3CCCC3)cc12 (stereo not drawn) | 97.4% (inactive)
CC/C(=C(/c1ccc(Cl)cc1)c1ccc(OCCN2CCOCC2)cc1)c1ccccc1 | 104% (inactive)
COc1cc(/C=C2\CCCC3C2=Nc2ccccc2NC3c2cc(OC)c(OC)c(OC)c2)cc(OC)c1OC (stereo not drawn) | 1.55% (active)
COc1ccc(C(=O)c2cc(OC)c(OC)c(OC)c2)cc1/C=C/C(=O)c1ccc2c(c1)OCO2 | 27.5% (inactive)
CCOC(=O)c1c(NC(=O)c2ccccc2)sc2c3c(ccc12)OCN(C)C3 | -62.5% (active)
Cc1ccc(-c2ccc(Nc3ccccc3)nn2)cc1S(N)(=O)=O | 86.7% (inactive)
N#Cc1c(-c2ccc(Cl)cc2)nc(NN=Cc2ccco2)nc1N1CCOCC1 | 108% (inactive)
COc1ccc(Cn2cc(C(=O)N=Nc3c(O)[nH]c4c(Cl)cccc34)nn2)cc1 | 97.4% (inactive)
O=C1c2nsnc2C(=O)c2c(F)c(F)c(F)c(F)c21 | -41.9% (active)
Cn1nnnc1-c1ccc(N)cc1 | 94.4% (inactive)
CN1CCN(c2ccc3c(c2)nc(NNC(=O)c2cnccn2)c2cccn23)CC1 | -9.26% (active)
O=C(Nc1cccc(-c2nc3ccccc3[nH]2)c1)c1cccc(NC(=O)c2ccco2)c1 | 88.9% (inactive)
C(=C\c1nccc2c1[nH]c1ccccc12)/c1ccccc1 | 55.5% (inactive)
COc1ccccc1NC(=O)c1cc2cc(Br)ccc2cc1O | -33.7% (active)
COc1cc2c(/C=C3/C(=O)Nc4ccc(O)cc43)c(Cl)n(Cc3cc(OC)c(OC)c(OC)c3)c2cc1C | -33.7% (active)
CN1CCOCCN(C)Cc2ccc3ccc(cc3c2)CN(C)CCOCCN(C)Cc2ccc3ccc(cc3c2)C1 | 20.7% (inactive)
Cn1ccnc1C(=O)/C=C/c1ccc(CC(=O)Nc2ccc(Cl)cc2)cc1 | 5.24% (active)
CCCCCCC(=O)C(C)C | 101% (inactive)
CC(=O)Nc1ccc2c(c1)Cc1c(F)cccc1-2 | 97.7% (inactive)
